From the supplement of paper PMC6992640 come the findings set out here.

What all share (test): cell viability of combination (% of vehicle); higher = less cytotoxic
What all share (details): 1 µM; 72 h; partner dose: 10 nM

Assay [1] deals with HCI01 (cells of a triple-negative basal-like breast cancer xenograft). How it is done: (§1)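 PDX cells were treated for 72 h with each drug at 1 µM plus carfilzomib (10 nM; 100 nM for WHIM2). Luciferase viability is expressed as percent of vehicle.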
For assay [2], the system named is UCD52 (cells of a triple-negative basal-like breast cancer xenograft). As for the experimental part:
as §1

The next assay deals with WHIM30 (cells of a triple-negative basal-like breast cancer xenograft). As for the experimental part:
as §1

Assay [3] concerns HCI01. As for the experimental part:
(§2)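 PDX cells were treated for 72 h with each drug at 1 µM plus afatinib (10 nM; 1 µM for WHIM30). Luciferase viability is expressed as percent of vehicle.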
This is another data set of the same source.

Assay [4] has as its system UCD52. As for the experimental part: as §2
This is another data set of the same source.

The next assay relates to WHIM2 (cells of a triple-negative basal-like breast cancer xenograft). As for the experimental part: as §2

In the case of `O=C(C=Cn1cnc(-c2cc(C(F)(F)F)cc(C(F)(F)F)c2)n1)NNc1cnccn1` + CC(C)C[C@H](NC(=O)[C@H](CCc1ccccc1)NC(=O)CN1CCOCC1)C(=O)N[C@@H](Cc1ccccc1)C(=O)N[C@@H](CC(C)C)C(=O)[C@@]1(C)CO1 [Carfilzomib], the “cell viability of combination” value in the assay on HCI01 [1] was found to be 57.3; in the assay with UCD52 [2] it was 40.1.

For the compound `CCOc1nc2cccc(C(=O)OC(C)OC(=O)OC3CCCCC3)c2n1Cc1ccc(-c2ccccc2-c2nn[nH]n2)cc1` (stereo not drawn) [Candesartan Cilexetil] + CC(C)C[C@H](NC(=O)[C@H](CCc1ccccc1)NC(=O)CN1CCOCC1)C(=O)N[C@@H](Cc1ccccc1)C(=O)N[C@@H](CC(C)C)C(=O)[C@@]1(C)CO1 [Carfilzomib], the “cell viability of combination” value with HCI01 [1] came to 77.5; in the assay with UCD52 [2], 61.4.

For `CN(C)CC=CC(=O)Nc1cc2c(Nc3ccc(F)c(Cl)c3)ncnc2cc1OC1CCOC1.O=C(O)C=CC(=O)O.O=C(O)C=CC(=O)O` (stereo not drawn) [Afatinib dimaleate] + CC(C)C[C@H](NC(=O)[C@H](CCc1ccccc1)NC(=O)CN1CCOCC1)C(=O)N[C@@H](Cc1ccccc1)C(=O)N[C@@H](CC(C)C)C(=O)[C@@]1(C)CO1 [Carfilzomib], the “cell viability of combination” value with HCI01 [1] stood at 86.1; in the assay on UCD52 [2] it was 26.6.

As for `CC(C)(C)c1ccc(C(=O)CCCN2CCC(OC(c3ccccc3)c3ccccc3)CC2)cc1` [Ebastine] + CC(C)C[C@H](NC(=O)[C@H](CCc1ccccc1)NC(=O)CN1CCOCC1)C(=O)N[C@@H](Cc1ccccc1)C(=O)N[C@@H](CC(C)C)C(=O)[C@@]1(C)CO1 [Carfilzomib], the “cell viability of combination” value in the assay with HCI01 [1] worked out at 74; with UCD52 [2], 59.8.

As to `CNC(=O)c1cc(Oc2ccc(NC(=O)Nc3ccc(Cl)c(C(F)(F)F)c3)cc2)ccn1` [Sorafenib] + CC(C)C[C@H](NC(=O)[C@H](CCc1ccccc1)NC(=O)CN1CCOCC1)C(=O)N[C@@H](Cc1ccccc1)C(=O)N[C@@H](CC(C)C)C(=O)[C@@]1(C)CO1 [Carfilzomib], the “cell viability of combination” value with HCI01 [1] came to 69; in the assay on UCD52 [2], 49.

Regarding `C=C1C(=CC=C2CCCC3(C)C2CCC3C(C)C=CC(C)C(C)C)CC(O)CC1O` (stereo not drawn) [Doxercalciferol] + CC(C)C[C@H](NC(=O)[C@H](CCc1ccccc1)NC(=O)CN1CCOCC1)C(=O)N[C@@H](Cc1ccccc1)C(=O)N[C@@H](CC(C)C)C(=O)[C@@]1(C)CO1 [Carfilzomib], the “cell viability of combination” value with HCI01 [1] was 67; in the assay on UCD52 [2], 44.

On to `CCOC(=O)C1=C(COCCN)NC(C)=C(C(=O)OC)C1c1ccccc1Cl.O=S(=O)(O)c1ccccc1` (stereo not drawn) [Amlodipine Besylate] + CC(C)C[C@H](NC(=O)[C@H](CCc1ccccc1)NC(=O)CN1CCOCC1)C(=O)N[C@@H](Cc1ccccc1)C(=O)N[C@@H](CC(C)C)C(=O)[C@@]1(C)CO1 [Carfilzomib], for which the “cell viability of combination” value was found to be 97.1 in the assay on HCI01 [1] and 64.8 in the assay on UCD52 [2].

With `CC1(COc2ccc3c(c2)ncn3-c2ccc3cccc(N4CCC(N)CC4)c3n2)COC1` + CC(C)C[C@H](NC(=O)[C@H](CCc1ccccc1)NC(=O)CN1CCOCC1)C(=O)N[C@@H](Cc1ccccc1)C(=O)N[C@@H](CC(C)C)C(=O)[C@@]1(C)CO1 [Carfilzomib], the figures for the “cell viability of combination” value with HCI01 [1] and in the assay on UCD52 [2] were 102 and 135, respectively.

On to `C#Cc1cccc(Nc2ncnc3cc(OCCOC)c(OCCOC)cc23)c1.Cl` [Erlotinib Hydrochloride] + CC(C)C[C@H](NC(=O)[C@H](CCc1ccccc1)NC(=O)CN1CCOCC1)C(=O)N[C@@H](Cc1ccccc1)C(=O)N[C@@H](CC(C)C)C(=O)[C@@]1(C)CO1 [Carfilzomib], for which the “cell viability of combination” value was found to be 62.6 in the assay with HCI01 [1] and 57.4 in the assay with UCD52 [2].

For the compound `O=C(NN=Cc1ccc([N+](=O)[O-])o1)c1ccc(O)cc1` [Nifuroxazide] + CC(C)C[C@H](NC(=O)[C@H](CCc1ccccc1)NC(=O)CN1CCOCC1)C(=O)N[C@@H](Cc1ccccc1)C(=O)N[C@@H](CC(C)C)C(=O)[C@@]1(C)CO1 [Carfilzomib], the entries for the “cell viability of combination” value in the assay on HCI01 [1], in the assay on UCD52 [2] and in the assay with WHIM30 were 72.2, 57.6 and 12.5, respectively.

With `COc1ccc(CN2CCN(C(c3ccc(F)cc3)c3ccc(F)cc3)CC2)c(OC)c1OC.Cl.Cl` [Lomerizine HCl] + CC(C)C[C@H](NC(=O)[C@H](CCc1ccccc1)NC(=O)CN1CCOCC1)C(=O)N[C@@H](Cc1ccccc1)C(=O)N[C@@H](CC(C)C)C(=O)[C@@]1(C)CO1 [Carfilzomib], the “cell viability of combination” value with HCI01 [1] turned out to be 91.1; in the assay with UCD52 [2], 57.7; in the assay on WHIM30, 15.6.

Take `COc1cc2nccc(Oc3ccc(NC(=O)C4(C(=O)Nc5ccc(F)cc5)CC4)cc3)c2cc1OC.O=C(O)CC(O)C(=O)O` [Cabozantinib malate (XL184)] + CC(C)C[C@H](NC(=O)[C@H](CCc1ccccc1)NC(=O)CN1CCOCC1)C(=O)N[C@@H](Cc1ccccc1)C(=O)N[C@@H](CC(C)C)C(=O)[C@@]1(C)CO1 [Carfilzomib]: the “cell viability of combination” value with HCI01 [1] was 77; with UCD52 [2] it was 57.2; with WHIM30 it was 16.1.

Turning to `Cl.Cl.Fc1ccc(C(c2ccc(F)cc2)N2CCN(CC=Cc3ccccc3)CC2)cc1` [Flunarizine 2HCl] + CN(C)C/C=C/C(=O)Nc1cc2c(Nc3ccc(F)c(Cl)c3)ncnc2cc1O[C@H]1CCOC1 [Afatinib], the “cell viability of combination” value in the assay with HCI01 [3] turned out to be 63.3; with UCD52 [4], 77; with WHIM2 it was 50.6.

In the case of `CC1(COc2ccc3c(c2)ncn3-c2ccc3cccc(N4CCC(N)CC4)c3n2)COC1` + CN(C)C/C=C/C(=O)Nc1cc2c(Nc3ccc(F)c(Cl)c3)ncnc2cc1O[C@H]1CCOC1 [Afatinib], the results for the “cell viability of combination” value in the assay with HCI01 [3] and in the assay on UCD52 [4] were 56.3 and 108, respectively.

`CC(C)C1=CC(=C2NNC(=O)N2c2ccc3c(ccn3C)c2)C(=O)C=C1O` [Ganetespib (STA-9090)] + CC(C)C[C@H](NC(=O)[C@H](CCc1ccccc1)NC(=O)CN1CCOCC1)C(=O)N[C@@H](Cc1ccccc1)C(=O)N[C@@H](CC(C)C)C(=O)[C@@]1(C)CO1 [Carfilzomib]: the “cell viability of combination” value amounted to 66.1 in the assay with HCI01 [1], 58.6 in the assay on UCD52 [2] and 23.7 in the assay on WHIM30.

For `COc1cccc2c1C(=O)c1c(O)c3c(c(O)c1C2=O)CC(O)(C(=O)CO)CC3OC1CC(N)C(O)C(C)O1.Cl` (stereo not drawn) [Epirubicin HCl] + CC(C)C[C@H](NC(=O)[C@H](CCc1ccccc1)NC(=O)CN1CCOCC1)C(=O)N[C@@H](Cc1ccccc1)C(=O)N[C@@H](CC(C)C)C(=O)[C@@]1(C)CO1 [Carfilzomib], the “cell viability of combination” value came to 73.9 in the assay on HCI01 [1], 21 in the assay on UCD52 [2] and 5.02 with WHIM30.

With `CC(C)Nc1cc(-c2c[nH]c(C(=O)NC(CO)c3cccc(Cl)c3)c2)c(Cl)cn1` (stereo not drawn) + CC(C)C[C@H](NC(=O)[C@H](CCc1ccccc1)NC(=O)CN1CCOCC1)C(=O)N[C@@H](Cc1ccccc1)C(=O)N[C@@H](CC(C)C)C(=O)[C@@]1(C)CO1 [Carfilzomib], the “cell viability of combination” value in the assay with HCI01 [1] stood at 94; in the assay with UCD52 [2] it was 48.9; in the assay with WHIM30, 21.7.

On to `C=C(c1ccc(C(=O)O)cc1)c1cc2c(cc1C)C(C)(C)CCC2(C)C` [Bexarotene] + CC(C)C[C@H](NC(=O)[C@H](CCc1ccccc1)NC(=O)CN1CCOCC1)C(=O)N[C@@H](Cc1ccccc1)C(=O)N[C@@H](CC(C)C)C(=O)[C@@]1(C)CO1 [Carfilzomib], for which the “cell viability of combination” value is 71.8 in the assay on HCI01 [1], 79.6 with UCD52 [2] and 25.7 with WHIM30.

As to `CCN(CC)CCNC(=O)c1c(C)[nH]c(C=C2C(=O)Nc3ccc(F)cc32)c1C` [Sunitinib] + CC(C)C[C@H](NC(=O)[C@H](CCc1ccccc1)NC(=O)CN1CCOCC1)C(=O)N[C@@H](Cc1ccccc1)C(=O)N[C@@H](CC(C)C)C(=O)[C@@]1(C)CO1 [Carfilzomib], the figures for the “cell viability of combination” value with HCI01 [1], in the assay on UCD52 [2] and in the assay with WHIM30 were 66, 59.3 and 33.2, respectively.

Regarding `COC1=C(OC)C(=O)C(CCCCCCCCCCO)=C(C)C1=O` [Idebenone] + CN(C)C/C=C/C(=O)Nc1cc2c(Nc3ccc(F)c(Cl)c3)ncnc2cc1O[C@H]1CCOC1 [Afatinib], the results for the “cell viability of combination” value in the assay with HCI01 [3], with UCD52 [4] and with WHIM2 were 58.8, 62.7 and 50.1, respectively.

As to `CNCCC(Oc1cccc2ccccc12)c1cccs1.Cl` (stereo not drawn) [Duloxetine HCl] + CC(C)C[C@H](NC(=O)[C@H](CCc1ccccc1)NC(=O)CN1CCOCC1)C(=O)N[C@@H](Cc1ccccc1)C(=O)N[C@@H](CC(C)C)C(=O)[C@@]1(C)CO1 [Carfilzomib], the “cell viability of combination” value in the assay on HCI01 [1] was found to be 81.6; in the assay with UCD52 [2], 62.4; with WHIM30, 16.1.

As for `COc1cccc2c1C(=O)c1c(O)c3c(c(O)c1C2=O)C[C@@](O)(C(C)=O)C[C@@H]3O[C@H]1C[C@H](N)[C@H](O)[C@H](C)O1.Cl` [Daunorubicin HCl] + CC(C)C[C@H](NC(=O)[C@H](CCc1ccccc1)NC(=O)CN1CCOCC1)C(=O)N[C@@H](Cc1ccccc1)C(=O)N[C@@H](CC(C)C)C(=O)[C@@]1(C)CO1 [Carfilzomib], the “cell viability of combination” value in the assay on HCI01 [1] was determined as 79.9; in the assay on UCD52 [2] it was 17.1; in the assay with WHIM30, 4.41.

With `CC(=O)c1cc2c(o1)C(=O)c1ccccc1C2=O` [Napabucasin] + CC(C)C[C@H](NC(=O)[C@H](CCc1ccccc1)NC(=O)CN1CCOCC1)C(=O)N[C@@H](Cc1ccccc1)C(=O)N[C@@H](CC(C)C)C(=O)[C@@]1(C)CO1 [Carfilzomib], the “cell viability of combination” value was 22.6 with HCI01 [1], 15.7 in the assay with UCD52 [2] and 5.17 in the assay on WHIM30.

For the compound `Cc1ccc(NC(=O)c2ccc(CN3CCN(C)CC3)cc2)cc1Nc1nc(-c2cccnc2)cs1` [Masitinib (AB1010)] + CC(C)C[C@H](NC(=O)[C@H](CCc1ccccc1)NC(=O)CN1CCOCC1)C(=O)N[C@@H](Cc1ccccc1)C(=O)N[C@@H](CC(C)C)C(=O)[C@@]1(C)CO1 [Carfilzomib], the results for the “cell viability of combination” value in the assay with HCI01 [1], in the assay with UCD52 [2] and in the assay on WHIM30 were 86.3, 69.6 and 28.7, respectively.

In the case of `CS(=O)(=O)CCNCc1ccc(-c2ccc3ncnc(Nc4ccc(OCc5cccc(F)c5)c(Cl)c4)c3c2)o1.Cc1ccc(S(=O)(=O)O)cc1.Cc1ccc(S(=O)(=O)O)cc1` [Lapatinib Ditosylate] + CC(C)C[C@H](NC(=O)[C@H](CCc1ccccc1)NC(=O)CN1CCOCC1)C(=O)N[C@@H](Cc1ccccc1)C(=O)N[C@@H](CC(C)C)C(=O)[C@@]1(C)CO1 [Carfilzomib], the “cell viability of combination” value with HCI01 [1] came out at 69.5; in the assay with UCD52 [2] it was 47.7; in the assay on WHIM30, 23.7.

With `Cl.Cl.Fc1ccc(C(c2ccc(F)cc2)N2CCN(CC=Cc3ccccc3)CC2)cc1` [Flunarizine 2HCl] + CC(C)C[C@H](NC(=O)[C@H](CCc1ccccc1)NC(=O)CN1CCOCC1)C(=O)N[C@@H](Cc1ccccc1)C(=O)N[C@@H](CC(C)C)C(=O)[C@@]1(C)CO1 [Carfilzomib], the entries for the “cell viability of combination” value in the assay on HCI01 [1], in the assay on UCD52 [2] and in the assay with WHIM30 were 103, 61.1 and 15, respectively.
